Entries with a potency or affinity are not part of this list. A number with no mark means an inactive call.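 How the source made its calls: active means signal drop whose fitted half-maximal concentration is at most twice the top valid dose, in every test run; inconclusive means mixed calls across runs, poor fit, or flat 30 to 70% inhibition; inactive means wrong direction, flat within 30%, or potency beyond limit.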
Test: RMG-1 ovarian cancer cell viability loss – cherry-pick, dose response (AID 687029);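 further: cells exposed to compound for 96 hours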
Details: RMG-1 viability, CellTiterGlo ATP luminescence, 96 h; series mostly up to 35 µM; activity change, negative = inhibition: at the top concentration

Row | Structure (SMILES) | activity change, negative = inhibition
1 | C=C1C(=O)C23C(O)C1CCC2C12CCCC(C)(COC(C)=O)C1C(O)C3(O)OC2 (configuration not stated) | 30.8%
2 | COc1ccc(/C=c2/sc3n(c2=O)C(c2ccccc2OC)C2=C(N=3)c3ccccc3CC2)cc1O (configuration not stated) | 44.7%
3 | NC1=C(Br)C(=O)c2ncccc2C1=O | 24.8%
4 | Cc1ccc(Cn2ccsc2=NC(=O)CCl)cc1 | 28.6%
5 | C[C@@H]1CN([C@@H](C)CO)C(=O)Cc2cc(NS(=O)(=O)c3ccccc3)ccc2O[C@H]1CN(C)Cc1ccc(Cl)c(Cl)c1 | 15%
6 | CC(=NNc1ccc2ccccc2n1)c1ccccn1 | 27.6%
7 | Cc1cc(Br)c(OCc2ccc(C(=O)N/N=C/c3ccc[nH]3)cc2)c(Br)c1 | 26.7%
8 | Cc1ccc(-n2nc(C)c(NC(=O)CCl)c2C)cc1C | 24.8%
9 | O=C(CCCCCCC(=O)Nc1ccccc1)NO | 36.2%
10 | CCOc1ccccc1NC(=O)c1nc(S(=O)(=O)Cc2cccc(C)c2)ncc1Cl | 41.1%
11 | CN(C)CCNC(=O)c1cccc(-c2cnc3c(NC=O)cc(-c4cccc(C(F)(F)F)c4)cn23)c1 | 34.4%
12 | COC1=CC(=O)c2c(ccc3ncnc(N)c23)C1=O | 18.3%
13 | CCN1CCN(Cc2ccc(NC(=O)c3ccc(C)c(NC(=O)C(=O)c4c[nH]c5ccccc45)c3)cc2C(F)(F)F)CC1 | 19.3%
14 | OCC1OC(n2cnc3c(NCc4ccccc4O)ncnc32)C(O)C1O (configuration not stated) | 15.3%
15 | C=CCn1c(C)cc(C2=NNC(=NCC)SC2)c1C | 28.8%
16 | CCS(=O)(=O)c1ncc(Cl)c(C(=O)Nc2ccc(S(=O)(=O)N3CCC(C)CC3)cc2)n1 | 22.2%
17 | O=c1c2ccccc2cnn1-c1nc2ccccc2[nH]1 | 20.4%
